Experiment [1] is described as follows: rapamycin-like changes in RPL19A-GFP expression – cell-based, S. cerevisiae, multiplex flow cytometry, primary screen (AID 1862; in the data active = percent of DMSO control GFP below about 86%;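 also: lower values mimic rapamycin by blocking the RPL19A rise seen in DMSO cells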). The settings on record: S. cerevisiae RPL19A-GFP strain, flow cytometry fluorescence, 3 h; at 10 µM; stronger effect = lower value. A general note: Flow cytometry measures light scatter and fluorescence of single cells or particles in a stream.

Experiment [2] is described as follows: TOR pathway GLN3 branch reporter MEP2-GFP changes – S. cerevisiae, multiplex flow cytometry, primary screen (AID 1867;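 active = GFP response, as percent of the DMSO control, above the screen-wide mean plus 3 SD, about 139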;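 also: median GFP channel fluorescence of barcode-gated MEP2-GFP cells measured by flow cytometry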). The settings on record: S. cerevisiae MEP2-GFP strain, 3 h, at 10 µM, stronger effect = higher value, 100% means same as DMSO wells.
The nature of experiment [3]: TOR pathway RTG branch CIT2 reporter changes – S. cerevisiae, GFP fusion, multiplex flow cytometry, primary screen (AID 1870;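 active = percent response above a set limit, the screen-wide mean plus 3 SD, cut at about 130% in these data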;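 also: barcoded CIT2-GFP strain pooled with four other GFP strains with rapamycin as positive control; median GFP fluorescence per well over plate mean of DMSO wells so 100% = DMSO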). As to conditions: S. cerevisiae CIT2-GFP expression, 3 h, at 10 µM, stronger effect = higher value.
Experiment [4] can be described thus: TOR pathway LAP4-GFP level changes – S. cerevisiae, multiplex flow cytometry, primary screen (AID 1873;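 active = GFP signal, as percent of the solvent control, above the screen mean plus 3 SD, about 149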). As to conditions: S. cerevisiae LAP4-GFP expression, 3 h, at 10 µM, stronger effect = higher value.
The nature of experiment [5]: yeast AGP1-GFP level changes, GLN3 branch – cell-based, multiplex flow cytometry, S. cerevisiae, primary screen (AID 1887;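 active = GFP signal above the screen-wide mean plus 3 SD, that is over about 124.5% of the solvent control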;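 also: AGP1-GFP fusion strain of S. cerevisiae within a five-strain barcoded multiplex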). As to conditions: 3 h, at 10 µM, stronger effect = higher value.
Experiment [6] can be described thus: reduced mouse 2C T cell binding to pMHC/ICAM-1 vesicles – MLPCN validation set, flow cytometry, LFA-1/ICAM-1 modulator project, pilot screen (AID 2523;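 active = response below a set limit, under 55% cells CD8-positive and vesicle-bound, and CD8 cells' 90th-percentile brightness under 279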;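 as to vesicle binding response: mean PE anti-B7-1 fluorescence of CD8+ cells relative to row control; 100% = QL9-loaded vesicles with DMSO vehicle in the same plate row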). As to conditions: 2C mouse CD8+ T cells, at 7 µM, stronger effect = lower value; double positive events: measured here: CD8+/vesicle+ event percentage.
Experiment [7] deals with Integrin beta-1 (Homo sapiens) + Integrin alpha-4 (Homo sapiens) (UniProt P13612+P05556). The experiment can be described thus: alpha4beta1 integrin LIBS antibody binding reduction – U937 cells, HUTS-21 mAb, flow cytometry, validation set, VLA-4 allosteric modulator project, pilot screen (AID 2674;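 active = inhibition above 50%, about 3 SD of the validation set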;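 also: antibody binding induced by the VLA-4 ligand LDV present at three times its Kd; 0% = LDV ligand with antibody and no compound and 100% = antibody without LDV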). The settings on record: HUTS-21 LIBS mAb binding, at 6.7 µM, stronger effect = higher value, binding induced by LDV ligand.
Sequence of Integrin beta-1 (Homo sapiens) + Integrin alpha-4 (Homo sapiens) (P05556 whole entry, looked up): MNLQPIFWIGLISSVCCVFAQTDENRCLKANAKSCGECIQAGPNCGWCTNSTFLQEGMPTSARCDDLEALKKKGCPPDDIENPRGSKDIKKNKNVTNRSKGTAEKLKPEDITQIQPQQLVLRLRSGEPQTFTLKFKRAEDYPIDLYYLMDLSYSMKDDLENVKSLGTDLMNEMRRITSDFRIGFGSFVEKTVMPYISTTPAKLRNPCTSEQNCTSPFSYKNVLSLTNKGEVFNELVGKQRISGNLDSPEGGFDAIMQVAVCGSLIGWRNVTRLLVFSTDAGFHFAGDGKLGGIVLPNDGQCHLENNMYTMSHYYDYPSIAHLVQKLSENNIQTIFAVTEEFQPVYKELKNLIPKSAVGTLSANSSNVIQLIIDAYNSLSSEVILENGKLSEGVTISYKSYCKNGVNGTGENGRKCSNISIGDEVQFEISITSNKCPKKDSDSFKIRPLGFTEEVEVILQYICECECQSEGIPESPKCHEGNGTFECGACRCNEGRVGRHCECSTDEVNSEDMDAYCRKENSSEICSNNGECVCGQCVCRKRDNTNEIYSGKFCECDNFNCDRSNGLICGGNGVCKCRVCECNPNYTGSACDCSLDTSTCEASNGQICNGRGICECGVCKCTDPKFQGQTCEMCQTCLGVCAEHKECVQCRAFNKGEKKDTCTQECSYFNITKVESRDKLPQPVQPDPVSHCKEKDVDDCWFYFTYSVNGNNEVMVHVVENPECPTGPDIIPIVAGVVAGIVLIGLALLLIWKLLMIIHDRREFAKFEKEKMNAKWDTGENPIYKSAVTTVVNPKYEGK
Sequence of Integrin beta-1 (Homo sapiens) + Integrin alpha-4 (Homo sapiens) (P13612 whole entry, looked up): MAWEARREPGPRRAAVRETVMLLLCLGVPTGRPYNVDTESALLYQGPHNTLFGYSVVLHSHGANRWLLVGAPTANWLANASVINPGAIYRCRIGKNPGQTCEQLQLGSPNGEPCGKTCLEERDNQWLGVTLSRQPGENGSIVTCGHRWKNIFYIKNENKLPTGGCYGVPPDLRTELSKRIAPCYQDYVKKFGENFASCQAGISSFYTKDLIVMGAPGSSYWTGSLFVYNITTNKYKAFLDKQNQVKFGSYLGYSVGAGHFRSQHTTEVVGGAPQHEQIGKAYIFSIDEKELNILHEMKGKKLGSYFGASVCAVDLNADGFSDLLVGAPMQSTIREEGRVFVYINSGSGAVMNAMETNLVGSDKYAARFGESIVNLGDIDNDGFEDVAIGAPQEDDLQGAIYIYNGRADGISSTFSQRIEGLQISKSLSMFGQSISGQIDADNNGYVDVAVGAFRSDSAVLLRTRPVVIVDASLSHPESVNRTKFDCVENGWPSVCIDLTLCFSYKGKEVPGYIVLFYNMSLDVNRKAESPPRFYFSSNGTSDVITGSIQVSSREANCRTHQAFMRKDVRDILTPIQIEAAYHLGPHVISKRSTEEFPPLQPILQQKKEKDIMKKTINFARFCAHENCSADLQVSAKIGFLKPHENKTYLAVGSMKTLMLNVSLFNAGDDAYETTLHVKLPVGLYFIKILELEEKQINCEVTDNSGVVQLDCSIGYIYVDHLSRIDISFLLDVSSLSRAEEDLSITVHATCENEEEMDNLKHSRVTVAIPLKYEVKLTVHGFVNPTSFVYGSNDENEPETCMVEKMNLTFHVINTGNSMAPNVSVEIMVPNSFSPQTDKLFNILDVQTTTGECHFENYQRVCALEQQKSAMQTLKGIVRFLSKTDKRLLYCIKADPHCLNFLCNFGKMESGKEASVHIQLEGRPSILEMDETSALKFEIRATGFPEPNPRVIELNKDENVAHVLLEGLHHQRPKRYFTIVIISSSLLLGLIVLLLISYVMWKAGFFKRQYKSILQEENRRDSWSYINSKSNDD

Experiment [8] in a line: calorie-restriction mimetic ROS inhibitors, yeast – validation compound set, pilot screen (AID 2706;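 active = superoxide response below 65% of plate, a cut near 3 SD across the whole screen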;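 also: yeast exposed to compound for one week at 30 degrees C before staining; 100% = mean of all compound wells on the same plate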). The settings on record: S. cerevisiae aging, superoxide DHE fluorescence; at 10 µM; stronger effect = lower value.
In experiment [9] the target is Beta-adrenergic receptor kinase 1 (Homo sapiens) (UniProt P25098). The experiment can be described thus: GRK2 binders displacing RNA aptamer, biochemical, validation, human GRK2, bead flow cytometry (AID 488806;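 active = aptamer binding inhibition above 30%, about 3 SD of noise from non-fluorescent compounds; inactive = inhibition at or below 30%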). As to conditions: bead-bound GRK2, FAM-aptamer displacement, at 10 µM, stronger effect = higher value.
Sequence of Beta-adrenergic receptor kinase 1 (Homo sapiens) (P25098 whole entry, looked up): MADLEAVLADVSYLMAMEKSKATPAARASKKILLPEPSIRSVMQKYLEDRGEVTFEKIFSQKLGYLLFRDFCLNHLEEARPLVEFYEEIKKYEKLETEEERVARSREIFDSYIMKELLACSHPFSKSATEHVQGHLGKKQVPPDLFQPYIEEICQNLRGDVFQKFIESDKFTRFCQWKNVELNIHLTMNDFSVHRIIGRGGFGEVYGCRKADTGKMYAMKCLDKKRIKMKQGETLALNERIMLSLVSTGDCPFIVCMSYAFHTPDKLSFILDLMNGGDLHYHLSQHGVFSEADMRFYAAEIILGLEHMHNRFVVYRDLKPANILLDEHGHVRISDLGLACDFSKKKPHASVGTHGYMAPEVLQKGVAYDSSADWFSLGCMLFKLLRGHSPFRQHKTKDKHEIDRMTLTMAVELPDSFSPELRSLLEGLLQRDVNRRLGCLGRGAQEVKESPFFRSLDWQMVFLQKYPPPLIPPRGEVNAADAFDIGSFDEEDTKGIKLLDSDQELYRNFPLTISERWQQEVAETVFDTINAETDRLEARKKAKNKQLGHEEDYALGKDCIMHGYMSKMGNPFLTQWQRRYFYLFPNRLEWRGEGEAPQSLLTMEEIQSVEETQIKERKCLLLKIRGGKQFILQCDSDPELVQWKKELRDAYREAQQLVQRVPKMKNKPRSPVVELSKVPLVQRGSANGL
In experiment [10] the target is Beta-2 adrenergic receptor (Homo sapiens) (UniProt P07550). The experiment can be described thus: agonist-induced loss of surface beta2AR – cell-based, FAP fluorogen, flow cytometry, validation set, pilot screen (AID 504459;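 active = percent response above 42, roughly 3 SD of non-fluorescent test compounds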;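 also: agonist-driven loss of surface beta2AR via internalization measured by FAP dye flow cytometry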). As to conditions: Am2.2-beta2AR cells, at 10 µM, stronger effect = higher value.
Sequence of Beta-2 adrenergic receptor (Homo sapiens) (P07550 whole entry, looked up): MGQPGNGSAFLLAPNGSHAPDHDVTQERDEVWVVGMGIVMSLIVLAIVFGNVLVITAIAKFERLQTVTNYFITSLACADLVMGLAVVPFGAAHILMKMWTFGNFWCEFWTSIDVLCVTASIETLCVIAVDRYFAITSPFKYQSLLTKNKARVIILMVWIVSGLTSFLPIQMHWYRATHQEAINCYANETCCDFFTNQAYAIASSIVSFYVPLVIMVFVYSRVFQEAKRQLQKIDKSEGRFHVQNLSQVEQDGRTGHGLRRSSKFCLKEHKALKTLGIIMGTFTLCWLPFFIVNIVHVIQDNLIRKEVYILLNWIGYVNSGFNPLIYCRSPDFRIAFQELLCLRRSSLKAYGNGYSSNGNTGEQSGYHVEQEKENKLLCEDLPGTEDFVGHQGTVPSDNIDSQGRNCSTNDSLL
For experiment [11], the target named is AP-2 complex subunit beta (Homo sapiens) (UniProt P63010). The experiment can be described thus: beta-arrestin/AP2 interaction blockers – biochemical, validation set, GST-AP2 beads, flow cytometry, pilot screen (AID 504541;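 active = inhibition above 54%, about 3 SD of non-fluorescent compounds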;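 also: AP2 carries R879A mutation and is captured from E. coli lysate; bead-bound FITC arrestin peptide fluorescence measuring arrestin peptide binding to AP2; 0% = DMSO wells and 100% = excess unlabeled arrestin peptide control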). The settings on record: FITC arrestin peptide, at 10 µM, stronger effect = higher value, AP2 beta2 appendage fragment, R879A mutant.
Sequence of AP-2 complex subunit beta (Homo sapiens) (P63010 whole entry, looked up, the tested form may be a part, one chain of several): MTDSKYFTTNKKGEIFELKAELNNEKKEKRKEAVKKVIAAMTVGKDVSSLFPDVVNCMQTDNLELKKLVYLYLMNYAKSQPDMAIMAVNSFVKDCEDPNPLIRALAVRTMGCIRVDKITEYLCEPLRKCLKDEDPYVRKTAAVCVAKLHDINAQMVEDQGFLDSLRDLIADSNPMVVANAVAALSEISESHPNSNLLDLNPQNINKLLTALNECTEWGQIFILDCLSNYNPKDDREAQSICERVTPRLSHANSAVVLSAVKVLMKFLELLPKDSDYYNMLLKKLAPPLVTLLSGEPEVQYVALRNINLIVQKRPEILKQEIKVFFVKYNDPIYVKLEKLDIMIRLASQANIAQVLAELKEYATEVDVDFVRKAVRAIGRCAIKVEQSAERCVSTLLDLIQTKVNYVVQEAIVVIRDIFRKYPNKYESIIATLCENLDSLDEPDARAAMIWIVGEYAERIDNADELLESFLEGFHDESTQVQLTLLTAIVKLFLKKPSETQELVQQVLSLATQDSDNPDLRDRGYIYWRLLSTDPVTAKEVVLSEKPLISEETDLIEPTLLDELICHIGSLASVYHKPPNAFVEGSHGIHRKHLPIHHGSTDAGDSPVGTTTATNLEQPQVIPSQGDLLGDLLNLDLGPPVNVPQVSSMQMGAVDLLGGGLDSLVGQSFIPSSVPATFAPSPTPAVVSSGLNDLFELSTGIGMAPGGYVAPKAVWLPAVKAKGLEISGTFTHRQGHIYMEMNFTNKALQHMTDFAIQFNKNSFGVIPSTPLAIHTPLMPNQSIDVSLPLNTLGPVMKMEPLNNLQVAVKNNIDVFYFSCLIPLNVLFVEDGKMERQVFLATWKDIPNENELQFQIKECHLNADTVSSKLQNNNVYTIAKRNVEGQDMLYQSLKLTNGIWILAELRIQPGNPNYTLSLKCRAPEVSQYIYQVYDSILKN
Experiment [12] can be described thus: cytosolic pH regulators acting via V-ATPase – S. cerevisiae, pHLuorin, HTS validation (AID 504600; in the data active = response above about 15%;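 also: plate controls were DMSO for no effect and reference compound for full effect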). The settings on record: V-ATPase proton transport, at 10 µM, stronger effect = higher value.
Experiment [13] concerns anti-desmoglein-3 scFv antibody binding to human DSG3. The experiment can be described thus: blockers of pathogenic pemphigus antibody–desmoglein-3 binding – biochemical, validation compound set, bead-based, flow cytometry, pilot screen (AID 588368;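 active = binding below the plate cutoff, the plate median minus 3 SD, with a reading above zero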;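 also: signal is the median channel fluorescence of bead-bound GFP antibody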). The settings on record: Protein G beads, DSG3-Fc, scFv-GFP binding, at 10 µM, stronger effect = lower value.
Experiment [14] in a line: Nile Red efflux blockade in pump-expressing yeast – validation compound set, multiplex, phenotypic, pilot screen (AID 588506;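 active = efflux inhibition above 0.42, the validation set average plus 4 SD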;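 also: Nile Red retained in cells so higher fluorescence means more efflux inhibition; 0 = negative control wells and 1 = enniatin B 25 µM full block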). As to conditions: S. cerevisiae pump-expressing triplex, Nile Red efflux flow cytometry; at 10 µM; stronger effect = higher value; the pumps come from Candida albicans.
The target of experiment [15] is ATP-binding cassette sub-family B member 6 (Homo sapiens) (UniProt Q9NP58). As to the kind of experiment: blockers of ABCB6-driven porphyrin uptake – K562-ABCB6 cells, flow cytometry, validation set, pilot screen (AID 588550).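 Also: 0% = DMSO wells and 100% = benzethonium chloride 70 µM positive control.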 The settings on record: K562-ABCB6 porphyrin accumulation, 1 h, at 10 µM, stronger effect = higher value.
Sequence of ATP-binding cassette sub-family B member 6 (Homo sapiens) (Q9NP58 whole entry, looked up): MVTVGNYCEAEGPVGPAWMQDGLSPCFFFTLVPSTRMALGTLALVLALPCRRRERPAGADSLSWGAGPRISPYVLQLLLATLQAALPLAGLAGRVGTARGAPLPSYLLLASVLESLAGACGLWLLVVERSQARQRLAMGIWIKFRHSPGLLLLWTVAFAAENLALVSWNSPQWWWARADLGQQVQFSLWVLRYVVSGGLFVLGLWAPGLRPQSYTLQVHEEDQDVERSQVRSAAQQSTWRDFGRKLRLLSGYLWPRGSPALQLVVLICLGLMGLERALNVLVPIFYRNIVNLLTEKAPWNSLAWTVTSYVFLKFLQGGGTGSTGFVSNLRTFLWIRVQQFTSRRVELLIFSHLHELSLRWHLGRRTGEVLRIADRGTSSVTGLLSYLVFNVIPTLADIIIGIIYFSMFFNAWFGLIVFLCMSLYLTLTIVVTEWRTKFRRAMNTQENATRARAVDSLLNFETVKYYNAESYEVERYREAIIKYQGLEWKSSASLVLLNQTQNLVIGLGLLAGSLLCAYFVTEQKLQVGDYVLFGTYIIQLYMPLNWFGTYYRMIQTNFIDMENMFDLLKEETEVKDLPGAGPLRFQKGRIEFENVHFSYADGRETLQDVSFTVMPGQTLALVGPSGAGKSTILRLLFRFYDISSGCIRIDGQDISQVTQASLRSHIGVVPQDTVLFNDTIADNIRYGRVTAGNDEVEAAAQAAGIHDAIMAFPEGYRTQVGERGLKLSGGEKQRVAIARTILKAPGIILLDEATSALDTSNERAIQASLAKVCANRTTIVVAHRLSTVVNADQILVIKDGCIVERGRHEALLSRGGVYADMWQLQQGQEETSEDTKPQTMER
A short description of experiment [16]: AML differentiation inducers, ER-HoxA9 marrow cells – cell-based, GFP/MAC1 double positive, flow cytometry, validation set, primary screen (AID 588685;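 active = differentiation response of at least 50%, scaled between solvent and reference control, from cells with both markers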;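 also: compound exposure lasts four days before antibody staining and flow analysis; 0% = DMSO wells and 100% = 5 µM fulvestrant positive control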). As to conditions: stronger effect = higher value, normalized: vehicle 0, fulvestrant 100.

Records with an inconclusive call do not appear. Activity calls are given as the source filed them.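 The calls were made as follows, unless noted: active = inhibition above the screen-wide mean plus 3 SD, about 51%; inactive = the rest.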

For the compound `CC(C)C[C@H]1C(=O)N2CCC[C@H]2[C@]2(O)O[C@](NC(=O)[C@@H]3C=C4c5cccc6[nH]c(Br)c(c56)CC4N(C)C3)(C(C)C)C(=O)N12` (stereo not given in full), the percent of DMSO control GFP in experiment [1] was 106% (inactive). Further, the figures for the GFP response vs DMSO in experiment [2] and in experiment [4] were 105% (inactive) and 102% (inactive), respectively. Also, the percent response of DMSO control in experiment [3] was 99.7% (inactive). Moreover, in experiment [5], the GFP response, % of DMSO is 104% (inactive). The compound further registered a double positive events in experiment [6] of 49.2%. Also, in experiment [6], the vesicle binding response is 107% (inactive). For the same compound, the figures for the inhibition in [7], in experiment [11] and in experiment [15] were -7.79% (inactive), -3.14% (inactive) and -91% (inactive), respectively. In addition, the superoxide response (% of plate) in experiment [8] was 97.8% (inactive). Moreover, in experiment [9], the aptamer binding inhibition was 0% (inactive). Moreover, the response in [10] was -5.85% (inactive); in experiment [12], 3.49% (inactive). Moreover, the binding (% of control) in experiment [13] was 99.8% (inactive). Besides, the efflux inhibition (fraction of control) in [14] is 0.58 (active). The differentiation response in [16] was 1.28% (inactive).

For `O=C1[C@@H]2CSCN2C(=O)CN1Cc1ccc(F)cc1`, the percent of DMSO control GFP in experiment [1] was 107% (inactive). Also, the figures for the GFP response vs DMSO in experiment [2] and in experiment [4] were 95.2% (inactive) and 82% (inactive), respectively. In addition, in experiment [3], the percent response of DMSO control was 106% (inactive). Moreover, in [5], the GFP response, % of DMSO is 94.8% (inactive). In [6], this compound gave a double positive events of 61.3%. Besides, the vesicle binding response in experiment [6] was 235% (inactive). Besides, the results for the inhibition in experiment [7], in experiment [11] and in experiment [15] were -3.16% (inactive), -4.78% (inactive) and 6% (inactive), respectively. Further, the superoxide response (% of plate) in [8] was 111% (inactive). Also, in experiment [9], the aptamer binding inhibition is 2% (inactive). Further, the response was 5.93% (inactive) in [10] and -2.17% (inactive) in experiment [12]. Further, the binding (% of control) in experiment [13] was 83.8% (inactive). Moreover, in experiment [14], the efflux inhibition (fraction of control) was -0.21 (inactive). Further, in experiment [16], the differentiation response is -21.6% (inactive).

On to `CCOC(=O)C1NN=C(C(=O)c2ccccc2)C1c1ccc(Cl)cc1` (stereo not given), for which, in experiment [1], the percent of DMSO control GFP was 98.3% (inactive). Besides, the GFP response vs DMSO in [2] was 96.6% (inactive); in experiment [4] it was 93.7% (inactive). Further, the percent response of DMSO control in experiment [3] is 91.3% (inactive). Besides, in experiment [5], the GFP response, % of DMSO was 88.8% (inactive). Also, in experiment [6], the double positive events is 58.1%. Moreover, in [6], the vesicle binding response was 192% (inactive). Besides, the results for the inhibition in experiment [7], in experiment [11] and in [15] were 9.63% (inactive), -2.22% (inactive) and 9% (inactive), respectively. Also, the superoxide response (% of plate) in experiment [8] is 106% (inactive). Besides, the aptamer binding inhibition in experiment [9] was 3% (inactive). Also, the values for the response in experiment [10] and in [12] were 3.04% (inactive) and -0.54% (inactive), respectively. For the same compound, the binding (% of control) in experiment [13] was 99% (inactive). In addition, the efflux inhibition (fraction of control) in experiment [14] was -0.005 (inactive). In [16], the differentiation response was -6.03% (inactive).

On to `COc1ccccc1NC(=O)Cn1c(C)cc(=O)c2cccc(OC)c21`, for which the percent of DMSO control GFP in experiment [1] is 102% (inactive). In addition, the GFP response vs DMSO in [2] was 108% (inactive); in experiment [4], 90.2% (inactive). Besides, the percent response of DMSO control in [3] is 100% (inactive). In addition, the GFP response, % of DMSO in experiment [5] was 99.9% (inactive). In experiment [6], this compound displayed a double positive events of 60.7%. The vesicle binding response in experiment [6] was 79.1% (inactive). The inhibition (usually the change of the read-out against control, counted positive when it falls) in experiment [7] is -11.8% (inactive); in experiment [11] it was -11.8% (inactive); in experiment [15], 6% (inactive). Further, in [8], the superoxide response (% of plate) is 105% (inactive). Besides, the aptamer binding inhibition in experiment [9] was 4% (inactive). For the same compound, the response in [10] is 11.6% (inactive); in [12], 0.11% (inactive). The binding (% of control) in [13] was 103% (inactive). For the same compound, the efflux inhibition (fraction of control) in [14] was 0.58 (active). Besides, the differentiation response in experiment [16] is -5.68% (inactive).

For `Cc1cc(O)c2/c(=N\N)c(-c3csc(C)n3)coc2c1`, the percent of DMSO control GFP in experiment [1] is 105% (inactive). Also, the GFP response vs DMSO was 107% (inactive) in experiment [2] and 106% (inactive) in [4]. Further, in [3], the percent response of DMSO control is 102% (inactive). For the same compound, in [5], the GFP response, % of DMSO was 110% (inactive). In experiment [6], this compound showed a double positive events of 56.7%. Moreover, the vesicle binding response in experiment [6] was 96.1% (inactive). In addition, the inhibition in [7] is 5.61% (inactive); in experiment [11], -8.85% (inactive); in [15] it was 3% (inactive). The superoxide response (% of plate) in experiment [8] is 102% (inactive). Also, the aptamer binding inhibition in experiment [9] is 3% (inactive). Also, the response in experiment [10] was 2.22% (inactive); in experiment [12], -3.38% (inactive). The binding (% of control) in [13] was 99.8% (inactive). Also, the efflux inhibition (fraction of control) in experiment [14] is -0.16 (inactive). The differentiation response in experiment [16] is -0.18% (inactive).

The values are drawn from PubChem BioAssay.
